Assay results as given in the supplement of paper PMC6992640.
± gives the standard deviation of the averaged measurements.

Key:
Assay in all cases: cell viability (% of vehicle); higher = less cytotoxic
Conditions in all cases: 10 µM; 72 h
HCI01 = test system: HCI01 (cells of a triple-negative basal-like breast cancer xenograft)
HCI03 = test system: HCI03 (cells of an ER-positive luminal breast cancer xenograft)
HCI09 = test system: HCI09 (cells of a triple-negative luminal androgen receptor type breast cancer xenograft)
HCI11 = test system: HCI11 (cells of an ER-positive luminal breast cancer xenograft)
HCI13 = test system: HCI13 (cells of an ER-positive luminal breast cancer xenograft)
HCI16 = test system: HCI16 (cells of a triple-negative basal-like breast cancer xenograft)
UCD52 = test system: UCD52 (cells of a triple-negative basal-like breast cancer xenograft)
WHIM2 = test system: WHIM2 (cells of a triple-negative basal-like breast cancer xenograft)
WHIM30 = test system: WHIM30 (cells of a triple-negative basal-like breast cancer xenograft)
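Note: PDX cells carrying CMV promoter-driven luciferase, viability read as total photon flux per second by IVIS imaging following D-luciferin, vehicle control 0.1% DMSO.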

Row | Compound | cell viability (HCI01) | cell viability (HCI03) | cell viability (HCI09) | cell viability (HCI11) | cell viability (HCI13) | cell viability (HCI16) | cell viability (UCD52) | cell viability (WHIM2) | cell viability (WHIM30)
1 | CSc1nc2cc(Oc3cccc(Cl)c3Cl)c(Cl)cc2[nH]1 [Triclabendazole] | 99.7 ± 4.9 | 108 | 83 ± 23 | 97.1 | 47.9 ± 7.4 | 127 | 89.2 ± 6.4 | 124 ± 34 | 134 ± 14
2 | CCS(=O)(=O)CCn1c([N+](=O)[O-])cnc1C [Tinidazole] | 92 ± 28 | 111 | 79.8 ± 12 | 88.6 | 101 ± 4.4 | 101 | 83.4 ± 14 | 81.2 ± 1.9 | 163 ± 1.9
3 | CN(C)CCc1c[nH]c2ccc(CC3COC(=O)N3)cc12 (configuration not stated) [Zolmitriptan] | 86.8 ± 19 | 134 | 107 ± 11 | 96 | 119 ± 21 | 107 | 94.8 ± 8.3 | 86.6 ± 2.1 | 131 ± 11
4 | OCC(O)C(O)C(O)C(O)CO (configuration not stated) [Sorbitol] | 89.2 ± 28 | 132 | 92.6 ± 8.6 | 84 | 102 ± 3.2 | 111 | 87.63 ± 0.58 | 86.6 ± 8.6 | 83.33 ± 0.53
5 | CC(C)(C)c1cc(C(C)(C)C)c(NC(=O)c2c[nH]c3ccccc3c2=O)cc1O [Ivacaftor (VX-770)] | 41.4 ± 24 | 83.8 | 18.7 ± 3.1 | 139 | 29.5 ± 4.1 | 121 | 97.2 ± 20 | 34.4 ± 0.58 | 200 ± 19
6 | COc1c2ccoc2cc2oc(=O)ccc12 [5-Methoxypsoralen] | 103 ± 24 | 142 | 93.1 ± 13 | 93.8 | 121 ± 3.1 | 109 | 85.2 ± 13 | 103 ± 3.7 | 93 ± 3.1
7 | CC12CC3CC(C)(C1)CC(N)(C3)C2.Cl [Memantine hydrochloride] | 88.8 ± 14 | 146 | 104 ± 13 | 99.3 | 116 ± 3.6 | 98.2 | 92.37 ± 0.13 | 88.1 ± 15 | 156 ± 21
8 | CC1OC(OCC2OC(Oc3c(-c4ccc(O)c(O)c4)oc4cc(O)cc(O)c4c3=O)C(O)C(O)C2O)C(O)C(O)C1O (configuration not stated) [Rutin] | 107 ± 32 | 128 | 101 ± 9.8 | 102 | 118 ± 8.5 | 138 | 103 ± 14 | 122 ± 9.8 | 101 ± 13
9 | Cc1c(N(C)C)c(=O)n(-c2ccccc2)n1C [Amidopyrine] | 99.1 ± 16 | 118 | 94.5 ± 19 | 93.2 | 76.33 ± 0.62 | 97.5 | 97.8 ± 7.1 | 117 ± 37 | 122 ± 8.5
10 | CC(O)C1C(=O)N2C(C(=O)O)=C(SC3CNC(CNS(N)(=O)=O)C3)C(C)C12.O (configuration not stated) [Doripenem Hydrate] | 103 ± 1.4 | 91.1 | 95.9 ± 7 | 84.3 | 84.8 ± 5.9 | 95.3 | 89.1 ± 5.5 | 93.6 ± 7.5 | 109 ± 5.1
11 | CN(C)C(=O)c1cc2cnc(Nc3ccc(N4CCNCC4)cn3)nc2n1C1CCCC1 | 109 ± 4.3 | 135 | 114 ± 30 | 138 | 126 ± 13 | 91.7 | 148 ± 8.1 | 108 ± 13 | 130 ± 9.5
12 | S=C(NCc1ccc2c(c1)OCO2)N1CCN(c2ncnc3c2oc2ccccc23)CC1 [Amuvatinib (MP-470, HPK 56)] | 107 ± 48 | 120 | 40 ± 18 | 81.7 | 82 ± 9.2 | 84.3 | 73 ± 1.1 | 149 ± 3.3 | 75.2 ± 9.7
13 | CCC1=CC2CN(C1)Cc1c([nH]c3ccccc13)C(C(=O)OC)(c1cc3c(cc1OC)N(C)C1C(O)(C(=O)OC)C(OC(C)=O)C4(CC)C=CCN5CCC31C54)C2.O=C(O)C(O)C(O)C(=O)O.O=C(O)C(O)C(O)C(=O)O (configuration not stated) [Vinorelbine ditartrate] | 106 ± 17 | 112 | 65.2 ± 5.9 | 109 | 39 ± 7.7 | 122 | 55.7 ± 4 | 57.2 ± 2.2 | 95.5 ± 16
14 | CN1CCCC[C@H]1CCN1c2ccccc2Sc2ccc(S(C)=O)cc21.O=S(=O)(O)c1ccccc1 (some centres not stated) [Mesoridazine Besylate] | 115 ± 9.3 | 77.9 | 132 ± 60 | 98.2 | 122 ± 10 | 106 | 95.9 ± 8.8 | 85.8 ± 21 | 103 ± 7.5
15 | C[N+](C)(C)CCO.[Cl-] [Choline Chloride] | 135 ± 42 | 120 | 89.2 ± 11 | 78.8 | 73.78 ± 0.7 | 116 | 85.6 ± 10 | 105 ± 17 | 101 ± 3.5
16 | N[C@@H](CCC(=O)N[C@@H](CS)C(=O)NCC(=O)O)C(=O)O [L-Glutathione Reduced] | 103 ± 5.7 | 115 | 107 ± 4 | 85.3 | 104 ± 6.7 | 113 | 99.8 ± 5.5 | 98.6 ± 5 | 131 ± 2.4
17 | CCCC(CCC)C(=O)[O-].[Na+] [Valproic acid sodium salt (Sodium valproate)] | 190 ± 54 | 154 | 92 ± 18 | 140 | 111 ± 14 | 159 | 158 ± 42 | 105 ± 18 | 192 ± 10
18 | O=C(NCC(O)CO)c1ccncc1Nc1ccc(I)cc1F (configuration not stated) | 72.8 ± 3.9 | 72.9 | 55.3 ± 28 | 83.1 | 64.4 ± 5.6 | 116 | 70.57 ± 0.44 | 41.9 ± 8.5 | 130 ± 14
19 | CCOC(=O)[C@H](CCc1ccccc1)N[C@@H](C)C(=O)N1[C@H](C(=O)O)C[C@H]2CCCC[C@@H]21 [Trandolapril] | 121 ± 2.9 | 148 | 115 ± 11 | 98.7 | 124 ± 12 | 130 | 112 ± 20 | 109 ± 14 | 174 ± 15

Row | Compound | cell viability (HCI01) | cell viability (HCI03) | cell viability (HCI09) | cell viability (HCI11) | cell viability (HCI13) | cell viability (HCI16) | cell viability (UCD52) | cell viability (WHIM2) | cell viability (WHIM30)
20 | CCOC(=O)C(CCc1ccccc1)NC(C)C(=O)N1CCCC1C(=O)O.O=C(O)C=CC(=O)O (configuration not stated) [Enalapril Maleate] | 128 ± 31 | 126 | 101 ± 2.9 | 72.3 | 102 ± 8.6 | 120 | 120 ± 4.4 | 116 ± 15 | 104 ± 3
21 | CC(C)C1CCC(C(=O)NC(Cc2ccccc2)C(=O)O)CC1 (configuration not stated) [Nateglinide] | 84.1 ± 62 | 131 | 76.3 ± 6.6 | 87.4 | 112 ± 18 | 110 | 94 ± 4.4 | 117 ± 19 | 122 ± 17
22 | COC(=O)C1=COC(OC2OC(CO)C(O)C(O)C2O)C2C(CO)=CCC12 (configuration not stated) [Geniposide] | 104 ± 24 | 158 | 104 ± 21 | 98.3 | 95.3 ± 7.7 | 116 | 116 ± 1.3 | 83.6 ± 4.8 | 96.53 ± 0.79
23 | CC(=O)OC1CCC2(C)C(=CCC3C2CCC2(C)C(c4cccnc4)=CCC32)C1 (configuration not stated) [Abiraterone acetate] | 96.7 ± 14 | 87.6 | 65.8 ± 28 | 88.7 | 68 ± 12 | 98 | 62.6 ± 1.9 | 95.5 ± 20 | 117 ± 51
24 | CC(=O)[C@@]1(O)CC[C@H]2[C@@H]3CCC4=CC(=O)CCC4=C3[C@@H](c3ccc(N(C)C)cc3)C[C@@]21C [Ulipristal] | 70.8 ± 48 | 147 | 36.6 ± 13 | 82.9 | 113 ± 3.3 | 118 | 93.5 ± 11 | 87.8 ± 10 | 142 ± 1.3
25 | CC1(C)SC2C(NC(=O)Cc3ccccc3)C(=O)N2C1C(=O)[O-].[Na+] (configuration not stated) [Penicillin G Sodium] | 170 ± 78 | 105 | 91.8 ± 20 | 105 | 70.7 ± 9.5 | 111 | 99.7 ± 20 | 108 ± 14 | 109 ± 5.6
26 | CC(=O)NCC1CN(c2ccc(N3CCOCC3)c(F)c2)C(=O)O1 (configuration not stated) [Linezolid] | 99.5 ± 2.9 | 108 | 93.8 ± 5.2 | 103 | 98.1 ± 3 | 110 | 81 ± 12 | 80.7 ± 1.3 | 137 ± 14
27 | COc1ccc2c(c1OC)C(=O)OC2C1c2c(cc3c(c2OC)OCO3)CCN1C.Cl (configuration not stated) [Noscapine HCl] | 127 ± 6.7 | 114 | 127 ± 49 | 117 | 101 ± 6.3 | 117 | 93.7 ± 5 | 111 ± 18 | 139.5 ± 0.58
28 | COc1cc(OC)c(C=CS(=O)(=O)Cc2ccc(OC)c(NCC(=O)[O-])c2)c(OC)c1.[Na+] | 126.6 ± 0.39 | 111 | 112 ± 11 | 99.6 | 40.1 ± 4.7 | 115 | 117 ± 20 | 73.9 ± 14 | 112 ± 16
29 | Nc1cccc2c1CN(C1CCC(=O)NC1=O)C2=O (configuration not stated) [Lenalidomide (CC-5013)] | 111 ± 4.1 | 107 | 85.5 ± 10 | 102 | 80.5 ± 0.91 | 101 | 80.5 ± 12 | 78.6 ± 3.5 | 134 ± 6.6
30 | CCN(CC)CC#CCOC(=O)C(O)(c1ccccc1)C1CCCCC1 (configuration not stated) [Oxybutynin] | 141 ± 10 | 130 | 132 ± 73 | 118 | 117 ± 17 | 134 | 82.9 ± 5.8 | 97.1 ± 30 | 148 ± 6.4
31 | Cl.O=C1OC(CN2CCOCC2)CN1N=Cc1ccc([N+](=O)[O-])o1 (configuration not stated) [Furaltadone HCl] | 75.8 ± 23 | 153 | 46.7 ± 22 | 63.7 | 94.2 ± 14 | 97 | 135 ± 13 | 42.7 ± 10 | 96 ± 4.8
32 | O=C1NC(=O)C(c2ccccc2)(c2ccccc2)N1 [Phenytoin] | 106 ± 8.9 | 151 | 105.6 ± 0.89 | 108 | 113 ± 16 | 129 | 99 ± 5.9 | 118 ± 16 | 160 ± 25
33 | COc1ccc2cc([C@H](C)C(=O)[O-])ccc2c1.[Na+] [Naproxen Sodium] | 83.6 ± 6.4 | 111 | 85.8 ± 14 | 106 | 124 ± 29 | 100 | 99.9 ± 3.1 | 102 ± 12 | 121 ± 22
34 | COc1cc(Nc2ncc(F)c(Nc3ccc4c(n3)N(COP(=O)([O-])[O-])C(=O)C(C)(C)O4)n2)cc(OC)c1OC.[Na+].[Na+] [R788 disodium] | 86.4 ± 12 | 76.8 | 95.4 ± 11 | 86.8 | 86.4 ± 11 | 64.5 | 58 ± 4 | 79.4 ± 16 | 91.9 ± 3.2
35 | Nc1ncn(C2CC(O)C(CO)O2)c(=O)n1 (configuration not stated) | 145 ± 29 | 140 | 96 ± 13 | 108 | 126 ± 12 | 123 | 136 ± 30 | 105 ± 16 | 189 ± 7.4
36 | O=C(O)c1ccc2c(c1)nc(Nc1cccc(Cl)c1)c1ccncc12 [CX-4945 (Silmitasertib)] | 115 ± 62 | 111 | 28.5 ± 13 | 137 | 192 ± 22 | 106 | 78 ± 8.1 | 99.48 ± 0.45 | 79.9 ± 14
37 | CC(C)C(N)C(=O)OCC(CO)OCn1cnc2c(=O)nc(N)[nH]c21.Cl (configuration not stated) [Valganciclovir HCl] | 96.1 ± 5.7 | 104 | 90 ± 24 | 90.6 | 55.1 ± 2 | 111 | 120 ± 38 | 111 ± 28 | 138 ± 13
38 | CC(=O)Nc1ccc(O)cc1 [Acetaminophen] | 93.9 ± 24 | 101 | 98.4 ± 7.2 | 80.4 | 116 ± 14 | 126 | 102 ± 6.9 | 92.71 ± 0.48 | 97.4 ± 3.5
